According to PubChem BioAssay:

Experiment: growth of efflux-deficient E. coli DRC39 – strain DRC39, OD650, 24 h, E. coli filamentation inducers, primary screen (AID 1178);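 also: growth measured as culture turbidity by optical density at 650 nm; test concentration not given here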
Conditions: E. coli DRC39 acrAB, higher = more signal, called active from +8 up or from −8 down

z-score, inactive:
COc1cc(C(O)C2C=CC3C(=O)NC(=O)C3N2Nc2ccccn2)cc(OC)c1OC (stereo unspecified) -1.24
COC(=O)[C@@]1(Cc2ccccc2)[C@H]2c3cc(C(=O)N4CCCC4)n(Cc4ccc(S(C)(=O)=O)cc4)c3C[C@H]2CN1C(=O)c1ccccc1 -1.33
C=C[C@@H](COC(=O)OC(C)(C)C)N(Cc1ccc(OC)cc1)S(=O)(=O)c1ccc(Br)cc1 -0.807
COC(=O)[C@H](Cc1ccccc1)N[C@@H](/C=C/C1CC1)[C@H](O)Cc1ccccc1 -0.053
O=C1c2ccccc2[C@](Cc2ccccc2I)(C(=O)NCCN2CCOCC2)[C@H](c2ccc(CO)cc2)N1C1CCCCC1 0.29
CCOC(=O)[C@H]1C/C=C/C[C@H](C(=O)OCC)C(=O)O[C@H]2[C@@H](OC)O[C@H](CO)[C@@H](OC(=O)c3c(OC)cccc3OC)[C@@H]2OC1=O 0.0332
CCOC(=O)C[C@H]1[C@H](OC(=O)c2ccc(C(=O)c3ccccc3)cc2)[C@@H](NC(=O)c2ccc3ccccc3c2)c2cc(OCCCO)ccc2N1C(=O)Cc1ccc(OC)cc1 -0.276
CCC(CC)C(O)C1C=CC2C(=O)NC(=O)C2N1Nc1ccccn1 (stereo unspecified) -0.485
COc1ccc([Si](C)(C)[C@H]2[C@H](CC(=O)N3Cc4ccccc4C[C@H]3CO)O[C@@]3(C(=O)N(Cc4cccc(N5CCC5=O)c4)c4ccccc43)[C@@H]2C)cc1 0.675
OCCCC1=CC(c2cccs2)N(Cc2cc3c(cc2Br)OCO3)CC1 (stereo unspecified) -0.341
CCCCCCc1nc(-c2ccc(OC)nc2)cc2c1[Si](C(C)C)(C(C)C)O[C@H]2c1ccccc1 0.231
COc1ccc([Si](C)(C)[C@H]2[C@H](CCO)O[C@@]3(C(=O)N(Cc4ccc(N(C=O)c5ccccc5)cc4)c4ccccc43)[C@@H]2C)cc1 0.216
O=C(NCCO)C1=C[C@H](Oc2ccccc2I)[C@@H](O)[C@H](N(Cc2ccco2)C(=O)Cc2ccccc2)C1 -0.49
C=C[C@H](C)[C@@H](OC(=O)Nc1ccc(OC)cc1)c1ccc(O)c2ccccc12 1.42
C=C(COC)/C(=C/C[C@H](OC(C)=O)c1ccc(CO)o1)c1cc(C(=O)OC)ccc1OC -1.38
COC(=O)[C@@]1(Cc2ccccc2)[C@H]2c3cc(C(=O)N(C)C)n(Cc4ccsc4Br)c3C[C@H]2CN1C(=O)c1ccccc1 0.156
COc1ccc([Si](C)(C)[C@@H]2[C@@H](CCO)O[C@]3(C(=O)N(Cc4ccc(N(C=O)c5ccccc5)cc4)c4ccccc43)[C@H]2C)cc1 0.544
CN(C)CCCCCCNC(=O)[C@H]1C[C@H]2C(=O)N3CCC[C@H]3C(=O)N2[C@H]1c1ccc(O)cc1 0.113
O=C(CS)NCCCCCCNC(=O)[C@@H]1C[C@@H]2C(=O)NCC(=O)N2[C@@H]1c1cccc(OCCO)c1 0.713
COC(=O)[C@@]1(Cc2ccc(F)cc2)[C@H]2c3cc(C(=O)N(C)C)n(Cc4ccccc4)c3C[C@H]2CN1C(=O)c1ccccc1 -0.342
C=CCNC(=O)[C@H]1[C@@H]2C(=O)O[C@@H](c3ccccc3)[C@@H](c3ccccc3)N2[C@@H](c2ccccc2OCCO)[C@]12C(=O)Nc1ccc(C#CCC(C(=O)OC)C(=O)OC)cc12 0.284
COCCOC(=O)N1C(=O)[C@@]2(c3cc(C#CCNC(N)=O)ccc31)[C@H](C(=O)Nc1nc3ccccc3s1)[C@H]1C(=O)O[C@H](c3ccccc3)[C@H](c3ccccc3)N1[C@@H]2c1ccc(OCCO)cc1 -0.27
C=CCOC(=O)[C@H]1[C@@H]2C(=O)O[C@@H](c3ccccc3)[C@@H](c3ccccc3)N2[C@@H](c2ccc(OCCOC(=O)[C@H]3C[C@H]4C(=O)N[C@@H](CCCC[N+](C)(C)C)C(=O)N4[C@H]3c3ccc(O)cc3)cc2)[C@]12C(=O)Nc1ccc(I)cc12 -0.873
C=CCOC(=O)[C@H]1[C@@H]2C(=O)O[C@@H](c3ccccc3)[C@@H](c3ccccc3)N2[C@@H](c2ccc(OCCOC(=O)[C@H]3C[C@H]4C(=O)N[C@@H](CCCCN(C)C)C(=O)N4[C@H]3c3ccc(O)cc3)cc2)[C@]12C(=O)Nc1ccc(I)cc12 -0.624
C=CCN1C(=O)[C@@]2(CC=C)N=C(c3ccc(OCCCO)cc3)O[C@H]2c2ccccc21 1.19

Experiment: growth of efflux-deficient E. coli DRC39 – strain DRC39, OD650, 48 h, E. coli filamentation inducers, primary screen (AID 1179);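 also: screen aims at cell division blockers that make cells filament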
Conditions: E. coli DRC39 delta-acrAB growth, higher = more signal, called active from +8 up or from −8 down

z-score, inactive:
COC(=O)[C@@]1(Cc2ccc(F)cc2)[C@H]2c3cc(C(=O)N4CCCC4)n(Cc4ccc(S(C)(=O)=O)cc4)c3C[C@H]2CN1C(=O)c1ccccc1 -0.704
CO[C@H]1O[C@H](CO)[C@@H](OC(=O)Nc2ccc(C(F)(F)F)cc2)[C@H](OC(=O)Nc2ccc3c(c2)OCO3)[C@@H]1OC(=O)Nc1ccc2c(c1)OCO2 0.2
O=C1O[C@@H](c2ccccc2)[C@@H](c2ccccc2)N2[C@@H](c3ccccc3OCCO)[C@]3(C(=O)Nc4ccccc43)[C@@H](C(=O)Nc3nc4ccccc4s3)[C@H]12 -1.25
Cc1ccc(S[C@]2(C(=O)NCCCN(C)C)CC(=O)N(Cc3cc(C(F)(F)F)cc(C(F)(F)F)c3)[C@@H]2c2ccc(CO)cc2I)cc1 0.786
O=C1c2ccccc2[C@](Cc2ccccc2I)(C(=O)NCC(F)(F)F)[C@H](c2ccc(CO)cc2)N1Cc1ccccc1Cl 0.53
O=C(NCCN1CCOCC1)[C@@H]1c2ccccc2C(=O)N(C2CCCCC2)[C@H]1c1ccc(CO)cc1 -0.783
CC#CC(=O)Oc1ccccc1C=CC(=O)OCC 0.51
COC(=O)[C@@]1(CCS(=O)(=O)c2ccccc2)N=C(c2ccc(OCCCO)cc2)O[C@H]1c1ccccc1CN=[N+]=[N-] -0.154
C=CC1(C(=O)OC)CC=C(C(=O)OC)CC1 (stereo unspecified) 1.19
CC(C)C(CO)N1C(=O)[C@@H]2C3C(=O)OCCC/C=C\[C@H]3OC23C=CCN(CCN2CCOCC2)C(=O)[C@@H]13 (stereo partly specified) 0.566
COc1cc(C(O)C2C=CC3C(=O)NC(=O)C3N2Nc2ccccn2)cc(OC)c1OC (stereo unspecified) -0.397
COC(=O)[C@@]1(Cc2ccccc2)[C@H]2c3cc(C(=O)N4CCCC4)n(Cc4ccc(S(C)(=O)=O)cc4)c3C[C@H]2CN1C(=O)c1ccccc1 -0.195
C=C[C@@H](COC(=O)OC(C)(C)C)N(Cc1ccc(OC)cc1)S(=O)(=O)c1ccc(Br)cc1 -0.667
COC(=O)[C@H](Cc1ccccc1)N[C@@H](/C=C/C1CC1)[C@H](O)Cc1ccccc1 -0.181
O=C1c2ccccc2[C@](Cc2ccccc2I)(C(=O)NCCN2CCOCC2)[C@H](c2ccc(CO)cc2)N1C1CCCCC1 0.205
CCOC(=O)[C@H]1C/C=C/C[C@H](C(=O)OCC)C(=O)O[C@H]2[C@@H](OC)O[C@H](CO)[C@@H](OC(=O)c3c(OC)cccc3OC)[C@@H]2OC1=O 0.328
CCOC(=O)C[C@H]1[C@H](OC(=O)c2ccc(C(=O)c3ccccc3)cc2)[C@@H](NC(=O)c2ccc3ccccc3c2)c2cc(OCCCO)ccc2N1C(=O)Cc1ccc(OC)cc1 0.471
CCC(CC)C(O)C1C=CC2C(=O)NC(=O)C2N1Nc1ccccn1 (stereo unspecified) 0.333
COc1ccc([Si](C)(C)[C@H]2[C@H](CC(=O)N3Cc4ccccc4C[C@H]3CO)O[C@@]3(C(=O)N(Cc4cccc(N5CCC5=O)c4)c4ccccc43)[C@@H]2C)cc1 0.398
OCCCC1=CC(c2cccs2)N(Cc2cc3c(cc2Br)OCO3)CC1 (stereo unspecified) -0.681
CCCCCCc1nc(-c2ccc(OC)nc2)cc2c1[Si](C(C)C)(C(C)C)O[C@H]2c1ccccc1 -0.0838
COc1ccc([Si](C)(C)[C@H]2[C@H](CCO)O[C@@]3(C(=O)N(Cc4ccc(N(C=O)c5ccccc5)cc4)c4ccccc43)[C@@H]2C)cc1 -0.495
O=C(NCCO)C1=C[C@H](Oc2ccccc2I)[C@@H](O)[C@H](N(Cc2ccco2)C(=O)Cc2ccccc2)C1 -0.666
C=C[C@H](C)[C@@H](OC(=O)Nc1ccc(OC)cc1)c1ccc(O)c2ccccc12 0.525
C=C(COC)/C(=C/C[C@H](OC(C)=O)c1ccc(CO)o1)c1cc(C(=O)OC)ccc1OC -0.816
COC(=O)[C@@]1(Cc2ccccc2)[C@H]2c3cc(C(=O)N(C)C)n(Cc4ccsc4Br)c3C[C@H]2CN1C(=O)c1ccccc1 0.0523
COc1ccc([Si](C)(C)[C@@H]2[C@@H](CCO)O[C@]3(C(=O)N(Cc4ccc(N(C=O)c5ccccc5)cc4)c4ccccc43)[C@H]2C)cc1 -0.339
CN(C)CCCCCCNC(=O)[C@H]1C[C@H]2C(=O)N3CCC[C@H]3C(=O)N2[C@H]1c1ccc(O)cc1 -0.523
O=C(CS)NCCCCCCNC(=O)[C@@H]1C[C@@H]2C(=O)NCC(=O)N2[C@@H]1c1cccc(OCCO)c1 1.16
COC(=O)[C@@]1(Cc2ccc(F)cc2)[C@H]2c3cc(C(=O)N(C)C)n(Cc4ccccc4)c3C[C@H]2CN1C(=O)c1ccccc1 0.232
C=CCNC(=O)[C@H]1[C@@H]2C(=O)O[C@@H](c3ccccc3)[C@@H](c3ccccc3)N2[C@@H](c2ccccc2OCCO)[C@]12C(=O)Nc1ccc(C#CCC(C(=O)OC)C(=O)OC)cc12 -0.303
